PubChem BioAssay (NCI)
This is part of a sample that, as a whole, favours compounds with a hit. Of some 79,000 tested, about 15% had one in any assay. A number with no mark means an inactive call. The source made the active and inactive calls. Rule as the data show it: active = growth inhibition above about 70%; inactive = the rest.

Assay: NCI Yeast Anticancer Drug Screen. Data for the rad50 strain (AID 155);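 also: 0% = growth of vehicle-only cultures of the same strain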
Details: S. cerevisiae rad50 strain growth inhibition, active compounds read high
Protocol: Growth inhibition of yeast strains with defined genetic alterations is measured as a screen for potential anti-cancer activity. Selected strains with alterations in DNA damage repair or cell cycle control were exposed to compounds and growth inhibition was measured relative to vehicle treated controls. The strain used in this assay is rad50

[1] = at 5.0 µM (retest, dose inferred, filed as 0.5)
[2] = at 50.0 µM (retest, dose inferred, filed as 5.0)

Question: What does the source list for `COc1ccc(C(=O)NCCN2CCN3Cc4[nH]c5ccccc5c4CC3C2)cc1` (configuration not stated)?
Answer: growth inhibition [1]: -1%; growth inhibition [2]: 3%; growth inhibition (at 50.0 µM): 1.65%

Question: What does the source list for `C(=N\NC1=NCCN1)/c1ccc(-c2cn3cc(/C=N/NC4=NCCN4)ccc3n2)cc1`?
Answer: growth inhibition [1]: 99% (active); growth inhibition [2]: 99% (active); growth inhibition (at 50.0 µM): 99.1% (active)

Question: What does the source list for `CCCCCCCC/C=C\CCCCCCCC(=O)NCC[N+](C)(C)C`?
Answer: growth inhibition [1]: 48%; growth inhibition [2]: 99% (active); growth inhibition (at 50.0 µM): 99.2% (active)

Question: What does the source list for `O=c1cc(CSc2ccc(Cl)cc2)occ1O`?
Answer: growth inhibition [1]: 3%; growth inhibition [2]: 32%; growth inhibition (at 50.0 µM): 44.5%

Question: What does the source list for `C/C(CCn1[nH]c(=O)ccc1=O)=N\Nc1ccc([N+](=O)[O-])cc1[N+](=O)[O-]`?
Answer: growth inhibition [1]: 44%; growth inhibition [2]: 97% (active); growth inhibition (at 50.0 µM): 67.3%

Question: Which results are given for `O=Cc1c(O)ccc2ccccc12`?
Answer: growth inhibition [1]: 12%; growth inhibition [2]: 99% (active); growth inhibition (at 50.0 µM): 99.2% (active)

Question: Which growth inhibition [1] does the source give for `Clc1cccc2c(-c3ccccc3)c3cccc(Cl)c3cc12` here?
Answer: 4%

Question: What about the growth inhibition [2] of the same compound?
Answer: 45%

Question: And the growth inhibition (at 50.0 µM)?
Answer: 58.8%

Question: What does the source list for `CC(=O)Nc1ccc(S(=O)(=O)/N=C2\C=CC(=O)c3ccccc32)cc1`?
Answer: growth inhibition [1]: 2%; growth inhibition [2]: 27%; growth inhibition (at 50.0 µM): 63.9%

Question: What does the source list for `O=C(CNc1ccc(Cl)cc1)Nn1c(-c2ccccc2)nc2ccccc2c1=O`?
Answer: growth inhibition [1]: 8%; growth inhibition [2]: 29%; growth inhibition (at 50.0 µM): 64.7%

Question: With `O=C1CCC(c2ccccc2)=NN1c1nc2ccccc2s1` as the compound, how does the growth inhibition [1] read?
Answer: 5%

Question: And the growth inhibition [2]?
Answer: 90% (active)

Question: What about the growth inhibition (at 50.0 µM) of the same compound?
Answer: 98.3% (active)

Question: For `Cc1nc2[nH]cc(C)c2c(=O)[nH]1`, which growth inhibition [1] is on record?
Answer: 6%

Question: And the growth inhibition [2]?
Answer: -11%

Question: What about the growth inhibition (at 50.0 µM) of the same compound?
Answer: -24.8%

Question: With `CC(=O)NC1CCCCC1c1ccc(C2CCCCC2NC(C)=O)cc1` (configuration not stated) as the compound, how does the growth inhibition [1] read?
Answer: -8%

Question: And the growth inhibition [2]?
Answer: 3%

Question: What about the growth inhibition (at 50.0 µM) of the same compound?
Answer: -11.9%

Question: With `C/C(=N/NC(=S)Nc1ccc(C)cc1)c1ccccn1` as the compound, how does the growth inhibition [1] read?
Answer: 31%

Question: What about the growth inhibition [2] of the same compound?
Answer: 99% (active)

Question: And the growth inhibition (at 50.0 µM)?
Answer: 79.2% (active)

Question: Which growth inhibition [1] does the source give for `C/C(=N/NC(=S)N1CCCCC1)c1cccc(/C(C)=N\NC(=S)N2CCCCC2)n1` here?
Answer: -13%

Question: And the growth inhibition [2]?
Answer: 93% (active)

Question: What about the growth inhibition (at 50.0 µM) of the same compound?
Answer: 74.2% (active)
